Activity calls are given as the source filed them. Calls come from the whole dose curve.
% is set by controls: 0 for no effect and ±100 for the full control effect.

The nature of the experiment: G protein-coupled receptor (GPCR) small molecule agonists, calcium flux assay: HEK293 wild type cell line counter screen (AID 1920065). As to conditions: HEK293 WT calcium flux, fluorescence, agonist mode; series mostly up to 57.6 µM; activation: at the top concentration. An excerpt:
U.S. Tox21 Program National Center for Advancing Translational Sciences [NCATS] Division of Preclinical Innovation [DPI] U.S. Environmental Protection Agency [EPA] National Institutes of Environmental Health Sciences [NIEHS] National Toxicology Program [NTP] U.S. Food and Drug Administration [FDA] Assay overview: The increased intracellular calcium release that occurred upon G protein-coupled receptor (GPCR) activation led to the frequent use of calcium flux assays to detect GPCR activation. For the purpose of studying and screening compounds that may activate GPCR, receptor-overexpressing models were typically generated using Hek293 wild-type (WT) cells. In order to eliminate the compounds that may have induced calcium release for non-specific activation, a counter-assay utilizing calcium flux on Hek293 WT cells was performed. The data were formulated in order to serve as a control for any calcium flux detection utilizing Hek293 cells with either GPCR overexpression or gene modification. The procurement of Hek293 WT cells from ATCC. Fluorescence intensity can be utilized to determine the activation of the compound in a calcium flux assay. As a counter control, this cell line was utilized to screen the Tox21 10K compound library.
Assay Protocol Summary: Hek293 cells were dispensed at 1500cells/4uL/well in 1536-well black wall/clear bottom plates using a multidrop dispenser. After the assay plates were incubated at a 37 C/5% CO2 incubator for 18 hours, 4 uL of Calcium Dye Solution was added to each well. The plates were incubated at 37 C for 1 hour. For agonist mode, 23 nL of compounds dissolved in DMSO, positive control (ATP) or DMSO only was transferred to the assay plate by a pin tool station. The fluorescence intensity in the plates was measured using FDSS 7000EX kinetic plate reader with a filter set of Ex/Em=480/540 for 3 min at 1 sec intervals. Each test compound was measured at 15 concentrations and in triplicates.
Background: Calcium assays in cells follow changes in intracellular calcium, usually with a dye or a luminescent sensor.
In the case of `CCC(=O)Oc1ccc2c(c1)CC[C@@H]1[C@@H]2CC[C@@]2(C)[C@H]1C[C@@H](OC(=O)CC)[C@@H]2OC(=O)CC`, the “activation” value is 1.38% [at 26.5 µM] (inactive).
In the case of `O=C(O)Cc1sc(-c2ccccc2)nc1-c1ccc(Cl)cc1` it was -1.17% [at 26.5 µM] (inactive); in that of `C[N+]1(C)[C@@H]2CC(OC(=O)[C@H](CO)c3ccccc3)C[C@H]1[C@@H]1O[C@@H]12` (stereo not given in full), 0.0273% [at 26.5 µM] (inactive).
In the case of `CC/C(=C\C(=N/O)C(N)=O)C(C)[N+](=O)[O-]` (stereo not given) it was -1.09% (inactive); in that of `COC(=O)C1=C(C)NC(C)=C(C(=O)OCCN2CCN(C(c3ccccc3)c3ccccc3)CC2)C1c1cccc([N+](=O)[O-])c1` (stereo not given), -0.348% [at 26.5 µM] (inactive); in that of `Cc1cn([C@@H]2O[C@H](CO)[C@@H](O)[C@@H]2F)c(=O)[nH]c1=O`, -0.0528% [at 26.5 µM] (inactive).
In the case of `CCOC(=O)C1=NOC(c2ccccc2)(c2ccccc2)C1` it was -0.0487% (inactive).
In the case of `CC[N+](C)(CC)CCOC(=O)C(O)(c1ccccc1)C1CCCCC1` (stereo not given), the “activation” value was -0.721% [at 26.5 µM] (inactive).
In the case of `Cn1c(N)c(N=O)c(=O)n(C)c1=O` it was -1.04% (inactive); in that of `Clc1cc(Cl)c(-c2c(Cl)c(Cl)cc(Cl)c2Cl)cc1Cl`, -1.04% [at 26.5 µM] (inactive).
Under `CC(C)(C)C(=O)/C=C/c1ccc(Cl)cc1` stands 0.0992% (inactive).
With `O=P(O)(O)C(O)(Cc1cccnc1)P(=O)(O)O`, the “activation” value was 0.575% [at 26.5 µM] (inactive).
In the case of `COc1ccc(C(=O)Nc2nc3ccccc3c(NCc3ccccc3)c2C#N)cc1` it was 2.79% (inactive).
Under `CCC(C)COC(=O)CC(C)C` (stereo not given) stands 0.0068% (inactive).
Under `CCOc1nc(F)cc2nc(S(=O)(=O)Nc3c(Cl)cccc3C(=O)OC)nn12` stands 1.53% (inactive); under `OCC(CO)n1cnc(-c2ccc(F)cc2)c1-c1ccnc(Oc2ccccc2)n1`, -0.0539% (inactive).
Consider `CCCCCCCCOCCCN`, for which the “activation” value was 0.59% (inactive).
Take `OCC(CO)(CO)COCC(CO)(CO)CO`: the “activation” value was -0.527% (inactive).
Turning to `CCN[C@@H]1C[C@H](N)[C@@H](OC2OC(CN)=CCC2N)[C@H](O)[C@H]1O[C@H]1OC[C@](C)(O)[C@H](NC)[C@H]1O` (stereo not given in full), the activation was 1.44% [at 0.217 µM] (inactive).
In the case of `CCCCCCCCCCn1cc[n+](CCCCCCCCCC)c1C` it was -0.387% (inactive); in that of `CC(C)(C)c1cccc(O)c1`, -1.93% (inactive).
For the molecule `Cc1cc(-c2ccccc2)nnc1NCCN1CCOCC1`, the “activation” value is -0.0759% [at 26.5 µM] (inactive).
Under `CO[C@H]1C=CO[C@@]2(C)Oc3c(C)c(O)c4c(O)c(cc(O)c4c3C2=O)NC(=O)/C(C)=C\C=C/[C@H](C)[C@H](O)[C@@H](C)[C@@H](O)[C@@H](C)[C@H](OC(C)=O)[C@@H]1C` stands -1.16% (inactive); under `C[C@@H]1C[C@H]2[C@@H]3CCC4=CC(=O)C=C[C@]4(C)[C@@]3(F)[C@@H](O)C[C@]2(C)[C@@]1(O)C(=O)CO`, 0.351% (inactive); under `Cc1ccc(C=O)s1`, -0.0596% (inactive).
As to `C=CCCCCCCCCC=O`, the “activation” value was -0.0292% (inactive).
Under `CC(C)Cc1ccc(C(C)C(=O)OCc2ccccn2)cc1` (stereo not given) stands 0.827% [at 26.5 µM] (inactive); under `CCCCCCOC(=O)CCCCC`, 0.105% (inactive).
In the case of `N=C1N=C(N)c2ccccc21` it was -0.176% (inactive); in that of `O=[N+]([O-])c1cccc(I)c1`, 0.309% (inactive); in that of `C#C[C@]1(OC(C)=O)CC[C@H]2[C@@H]3CCC4=C[C@@H](OC(C)=O)CC[C@@H]4[C@H]3CC[C@@]21C`, -0.256% [at 26.5 µM] (inactive).
Under `CN1C(=O)CC(c2ccccc2)C1=O` (stereo not given) stands 1.08% [at 26.5 µM] (inactive); under `CCCCCCCCC(=O)Cl`, 0.225% (inactive); under `C[C@@H](CN1CC(=O)NC(=O)C1)N1CC(=O)NC(=O)C1`, 0.376% [at 26.5 µM] (inactive).
Regarding `CC(C(=O)O)c1ccc2c(c1)CC(=O)c1ccccc1S2` (stereo not given), the “activation” value was 0.419% [at 26.5 µM] (inactive).
Under `CC(C)Oc1ccccc1O` stands 1.3% (inactive).
In the case of `CCCCCCCCCCCCS(=O)(=O)Cl` it was -1.76% [at 11.8 µM] (inactive).
Under `CN(C)CCC[C@@]1(c2ccc(F)cc2)OCc2cc(C#N)ccc21` stands -0.257% [at 26.5 µM] (inactive); under `CC1c2ccccc2CN1NC(=O)c1ccc(Cl)c(S(N)(=O)=O)c1` (stereo not given), -1.51% [at 26.5 µM] (inactive); under `CCc1cc(Cl)c(OC)c(C(=O)NC[C@@H]2CCCN2CC)c1O`, -0.16% [at 26.5 µM] (inactive).
